Inconclusive results are not listed. The source made the active and inactive calls. How the source made its calls, unless noted: active means hit-call score of the fitted dose curve at least 0.9, where 1 is the maximum; inconclusive means response in the unintended direction; inactive means score below 0.9.
Key:
[1] = ATG_TCF_b_cat_CIS: Attagene CIS-FACTORIAL HepG2 Assay for human T-Cell-Factor with beta-catenin (TCF/b-cat) (AID 2282965; active means hit-call score of the fitted dose curve at least 0.9, where 1 is the maximum; inactive means score below 0.9); conditions: HepG2 TCF/beta-catenin cis-reporter transcription, actives raise or lower the signal
Summary of the method: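 Measured: reporter mRNA in HepG2 transiently transfected with cis-promoter reporter units, 24 h after chemical addition. Fitting was bidirectional, DMSO as negative control.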

[2] = ATG_TGFb_CIS: Attagene CIS-FACTORIAL HepG2 Assay for human Transforming Growth Factor (TGF) (AID 2282967; active means hit-call score of the fitted dose curve at least 0.9, where 1 is the maximum; inactive means score below 0.9); conditions: HepG2 Attagene CIS TGFb reporter, mRNA transcription; actives raise or lower the signal
Summary of the method: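 Endogenous TGFB1-linked transcription factor activity read as reporter mRNA via RT-PCR and capillary electrophoresis, 24 h after dosing transiently transfected HepG2 cells. Gain or loss of signal fitted relative to DMSO.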

[3] = ATG_VDRE_CIS: Attagene CIS-FACTORIAL HepG2 Assay for human Vitamin D Receptor Element (VDRE) (AID 2282968; active means hit-call score of the fitted dose curve at least 0.9, where 1 is the maximum; inactive means score below 0.9); conditions: HepG2 VDRE cis-reporter transcription, actives raise or lower the signal
Summary of the method: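 Measures endogenous factor activity through cis-element-driven reporter transcripts in transiently transfected HepG2. Cells are treated 24 h; reporter mRNA is quantified by RT-PCR and capillary electrophoresis; fitting is bidirectional.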

[4] = target: Nuclear receptor subfamily 1 group I member 3 (Homo sapiens) (UniProt Q14994); experiment: ATG_CAR_TRANS: Attagene TRANS-FACTORIAL HepG2 Assay for human Constitutive Androstane Receptor (CAR) (AID 2282969); conditions: HepG2 Attagene TRANS-FACTORIAL CAR reporter;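 further: activators raise reporter mRNA above DMSO so AC50 marks induction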
Summary of the method: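 Signal is reporter mRNA induction relative to DMSO, measured 24 h after dosing by RT-PCR with fluorescent primer extension and capillary electrophoresis. Human HepG2 liver cells carried transiently transfected chimeric NR-Gal4/GAL4-UAS reporter constructs.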

[5] = target: X-box-binding protein 1 (Homo sapiens) (UniProt P17861); experiment: ATG_Xbp1_CIS: Attagene CIS-FACTORIAL HepG2 Assay for human X-box Binding Protein 1 (XBP1) (AID 2282972; active means hit-call score of the fitted dose curve at least 0.9, where 1 is the maximum; inactive means score below 0.9); conditions: HepG2 XBP1 cis-element reporter, Attagene multiplex; actives raise or lower the signal
Summary of the method: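 Changes in reporter transcript abundance, read by RT-PCR and capillary electrophoresis, reflect endogenous transcription factor activity. Transfected HepG2 cells received compound for 24 hours; DMSO defined baseline for bidirectional analysis.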

[6] = ATG_M_19_TRANS: Attagene TRANS-FACTORIAL HepG2 Assay for M19 Transcription Factor (Internal Marker) (AID 2282974); conditions: HepG2 Attagene TRANS-FACTORIAL M19 internal marker reporter
Summary of the method: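 After transfection of HepG2 with GAL4-UAS-driven reporter constructs, cells are dosed for 24 h. Total RNA is reverse-transcribed, reporter sequences PCR-amplified and labelled, then HpaI-digested and sized by capillary electrophoresis.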

[7] = target: Bile acid receptor (Homo sapiens) (UniProt Q96RI1); experiment: ATG_FXR_TRANS: Attagene TRANS-FACTORIAL HepG2 Assay for Farnesoid X Receptor (FXR) (AID 2282979); conditions: HepG2 Attagene TRANS FXR-GAL4 reporter transcription;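 further: hits raise reporter mRNA above DMSO so AC50 marks FXR activation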
Summary of the method: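 Chimeric FXR-GAL4 activity in transiently transfected human HepG2 liver cells is scored as induction of reporter mRNA after 24 h of dosing. Detection uses RT-PCR with fluorescent labelling and capillary electrophoresis, with DMSO serving as baseline.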

[8] = ATG_M_32_TRANS: Attagene TRANS-FACTORIAL HepG2 Assay for M32 Transcription Factor (Internal Marker) (AID 2282984); conditions: HepG2 Attagene TRANS M32 internal marker reporter;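 further: transcript level of a background control reporter unit measured by RT-PCR and capillary electrophoresis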
Summary of the method: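 Cell-based TRANS-format assay in HepG2: exogenous chimeric GAL4 reporter units transiently expressed, compounds applied 24 h. Reporter mRNA detected by RT-PCR plus capillary electrophoresis; this readout is an internal background marker.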

[9] = target: Nuclear receptor subfamily 4 group A member 2 (Homo sapiens) (UniProt P43354); experiment: ATG_NURR1_TRANS: Attagene TRANS-FACTORIAL HepG2 Assay for human Nuclear Receptor Related Protein 1 (NURR1) (AID 2282985); conditions: HepG2 Attagene TRANS reporter, mRNA readout
Summary of the method: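 Measures transcriptional activation by an exogenous NR-Gal4 chimera in transfected HepG2 liver cells. After 24 h, reporter RNA is reverse-transcribed, amplified and resolved by capillary electrophoresis; DMSO defines baseline.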

[10] = target: Transcriptional activator Myb (Homo sapiens) (UniProt P10242); experiment: ATG_Myb_CIS: Attagene CIS-FACTORIAL HepG2 Assay for human Myeloblastosis (Myb) Proto-Oncogene Transcription Factor (AID 2282986; active means hit-call score of the fitted dose curve at least 0.9, where 1 is the maximum; inactive means score below 0.9); conditions: HepG2 Attagene CIS-FACTORIAL Myb reporter transcription; actives raise or lower the signal
Summary of the method: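 Endogenous transcription factor activity at a Myb-responsive cis element is reported in human liver HepG2 cells after 24 h chemical treatment. Reporter mRNA is detected by RT-PCR and capillary electrophoresis fluorescence, with DMSO as baseline.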

[11] = ATG_TAL_CIS: Attagene CIS-FACTORIAL HepG2 Assay for human TAL Basal Promoter (AID 2282966; active means hit-call score of the fitted dose curve at least 0.9, where 1 is the maximum; inactive means score below 0.9;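 further: background control endpoint measuring basal TAL promoter reporter mRNA not a specific factor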); conditions: HepG2 Attagene cis-factorial TAL promoter reporter; actives raise or lower the signal
Summary of the method: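 Endogenous transcription-factor activity is sensed in HepG2 cells through transfected cis-promoter reporter constructs. After 24 h dosing, reporter transcripts are quantified by RT-PCR and capillary electrophoresis. Gain or loss of signal is fitted relative to DMSO.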

[12] = target: Estrogen-related receptor gamma (Homo sapiens) (UniProt P62508); experiment: ATG_ERRg_TRANS: Attagene TRANS-FACTORIAL HepG2 Assay for human Estrogen-Related Receptor gamma (ERRg) (AID 2282977); conditions: HepG2 Attagene TRANS reporter, ERRg transactivation;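 further: hits increase reporter signal over DMSO so potencies reflect activators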
Summary of the method: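 Exogenous NR-Gal4 chimera activity was assessed in HepG2 cells bearing transfected GAL4-UAS reporters. After 24 h dosing, total RNA underwent RT-PCR, fluorescent primer extension and HpaI digestion before capillary electrophoresis, with gain of signal scored against DMSO.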

[13] = target: Glucocorticoid receptor (Homo sapiens) (UniProt P04150); experiment: ATG_GR_TRANS: Attagene TRANS-FACTORIAL HepG2 Assay for human Glucocorticoid Receptor (GR) (AID 2282978); conditions: HepG2 Attagene TRANS GR reporter, mRNA transcription;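 further: activators score as hits since higher reporter transcript over DMSO is fitted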
Summary of the method: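 Multiplexed TRANS reporter system, HepG2; 24 h exposure; RNA → oligo(dT) RT → reporter-specific PCR → 6-FAM primer extension → HpaI cut → CE fluorescence. Gain-of-signal vs DMSO.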

[14] = target: Hepatocyte nuclear factor 4-alpha (Homo sapiens) (UniProt P41235); experiment: ATG_HNF4a_TRANS: Attagene TRANS-FACTORIAL HepG2 Assay for human Hepatocyte Nuclear Factor 4 alpha (HNF4a) (AID 2282982); conditions: HepG2 HNF4a transactivation reporter, mRNA readout
Summary of the method: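 Multiplexed reporter assay: transfected HepG2, 24 h exposure, total RNA → oligo(dT) RT → PCR → 6-FAM extension → HpaI digest → CE fluorescence. DMSO = negative control.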

[15] = ATG_M_06_TRANS: Attagene TRANS-FACTORIAL HepG2 Assay for M06 Transcription Factor (Internal Marker) (AID 2282983); conditions: HepG2 Attagene TRANS M06 internal marker reporter;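 further: reporter transcript level by RT-PCR then capillary electrophoresis fluorescence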
Summary of the method: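 Human liver HepG2 cells bearing transiently transfected chimeric NR-GAL4 reporter units were treated with chemicals for 24 h. Total RNA was reverse-transcribed, reporter sequences amplified and labelled, then quantified by capillary electrophoresis. Activity was fitted upward relative to DMSO.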

[16] = target: Steroid hormone receptor ERR1 (Homo sapiens) (UniProt P11474); experiment: ATG_ERRa_TRANS: Attagene TRANS-FACTORIAL HepG2 Assay for human Estrogen-Related Receptor alpha (ERRa) (AID 2282971); conditions: HepG2 Attagene TRANS reporter, ERRa transactivation
Summary of the method: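 HepG2 cells were transiently transfected with multiple GAL4-UAS reporter units, then dosed with compound for 24 h. Total RNA was reverse-transcribed, reporter cDNA PCR-amplified and fluorescently labelled, and fragments resolved by capillary electrophoresis; induction was compared with DMSO.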

[17] = target: Oxysterols receptor LXR-alpha (Homo sapiens) (UniProt Q13133); experiment: ATG_LXRa_TRANS: Attagene TRANS-FACTORIAL HepG2 Assay for human Liver X Receptor alpha (LXRa) (AID 2282980); conditions: HepG2 Attagene TRANS reporter, LXRa transactivation
Summary of the method: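 Transient HepG2 transfectants, 24 h dosing, RT-PCR/CE mRNA reporter quantitation; gain-of-signal vs DMSO.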

[18] = target: Oxysterols receptor LXR-beta (Homo sapiens) (UniProt P55055); experiment: ATG_LXRb_TRANS: Attagene TRANS-FACTORIAL HepG2 Assay for human Liver X Receptor beta (LXRb) (AID 2282981); conditions: HepG2 Attagene TRANS GAL4-LXRb reporter, mRNA
Summary of the method: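 After 24 h of chemical treatment, transfected HepG2 cells yield total RNA; reporter cDNA is PCR-amplified, FAM-labelled, HpaI-cut and run on capillary electrophoresis. Signal reflects chimeric LXRb-Gal4 activity on GAL4-UAS reporters.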

[19] = target: Estrogen receptor (Homo sapiens) (UniProt P03372); experiment: ATG_ERa_TRANS: Attagene TRANS-FACTORIAL HepG2 Assay for human Estrogen Receptor alpha (ERa) (AID 2282970); conditions: HepG2 Attagene TRANS ERa GAL4 reporter, mRNA
Summary of the method: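 Transfected HepG2 cells carrying GAL4-UAS-driven reporter units were dosed for 24 hours. Total RNA was reverse-transcribed, reporter sequences PCR-amplified, FAM-labelled, HpaI-digested and resolved by capillary electrophoresis. Increases over DMSO control defined activity.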

[20] = ATG_GAL4_TRANS: Attagene TRANS-FACTORIAL HepG2 Assay for GAL4 (Internal Marker) (AID 2282976); conditions: HepG2 Attagene TRANS GAL4 internal marker reporter
Summary of the method: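 Fluorescence from capillary electrophoresis of labelled RT-PCR products quantifies reporter mRNA induction after 24 h dosing of HepG2 cells carrying transfected GAL4-UAS reporter transcription units. Vehicle DMSO serves as baseline.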

Measured: AC50

Sequence of Hepatocyte nuclear factor 4-alpha (Homo sapiens) (P41235 whole entry, looked up): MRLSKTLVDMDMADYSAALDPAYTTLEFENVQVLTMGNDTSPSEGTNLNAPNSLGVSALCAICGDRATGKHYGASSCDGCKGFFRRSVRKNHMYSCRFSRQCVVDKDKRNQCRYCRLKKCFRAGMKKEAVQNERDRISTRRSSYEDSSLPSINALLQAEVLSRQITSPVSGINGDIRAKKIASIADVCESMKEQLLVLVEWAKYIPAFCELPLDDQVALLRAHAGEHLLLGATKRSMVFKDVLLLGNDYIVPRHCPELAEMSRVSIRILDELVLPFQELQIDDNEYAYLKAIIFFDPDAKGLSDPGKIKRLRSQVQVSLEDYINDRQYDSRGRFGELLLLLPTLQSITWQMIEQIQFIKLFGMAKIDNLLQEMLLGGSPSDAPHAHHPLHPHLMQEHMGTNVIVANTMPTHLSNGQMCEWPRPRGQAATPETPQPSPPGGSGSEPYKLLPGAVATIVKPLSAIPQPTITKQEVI
Sequence of Nuclear receptor subfamily 1 group I member 3 (Homo sapiens) (Q14994 whole entry, looked up, the tested form may be a part): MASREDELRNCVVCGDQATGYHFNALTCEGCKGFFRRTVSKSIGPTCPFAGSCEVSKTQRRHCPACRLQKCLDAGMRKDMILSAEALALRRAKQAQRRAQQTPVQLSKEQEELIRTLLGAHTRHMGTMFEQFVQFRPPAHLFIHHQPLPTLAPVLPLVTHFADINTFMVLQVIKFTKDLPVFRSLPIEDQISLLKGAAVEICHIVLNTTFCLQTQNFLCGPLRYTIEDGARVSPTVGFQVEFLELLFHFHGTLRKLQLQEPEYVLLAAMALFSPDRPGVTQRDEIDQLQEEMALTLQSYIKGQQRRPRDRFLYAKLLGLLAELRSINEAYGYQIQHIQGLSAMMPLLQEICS
Sequence of Glucocorticoid receptor (Homo sapiens) (P04150 whole entry, looked up): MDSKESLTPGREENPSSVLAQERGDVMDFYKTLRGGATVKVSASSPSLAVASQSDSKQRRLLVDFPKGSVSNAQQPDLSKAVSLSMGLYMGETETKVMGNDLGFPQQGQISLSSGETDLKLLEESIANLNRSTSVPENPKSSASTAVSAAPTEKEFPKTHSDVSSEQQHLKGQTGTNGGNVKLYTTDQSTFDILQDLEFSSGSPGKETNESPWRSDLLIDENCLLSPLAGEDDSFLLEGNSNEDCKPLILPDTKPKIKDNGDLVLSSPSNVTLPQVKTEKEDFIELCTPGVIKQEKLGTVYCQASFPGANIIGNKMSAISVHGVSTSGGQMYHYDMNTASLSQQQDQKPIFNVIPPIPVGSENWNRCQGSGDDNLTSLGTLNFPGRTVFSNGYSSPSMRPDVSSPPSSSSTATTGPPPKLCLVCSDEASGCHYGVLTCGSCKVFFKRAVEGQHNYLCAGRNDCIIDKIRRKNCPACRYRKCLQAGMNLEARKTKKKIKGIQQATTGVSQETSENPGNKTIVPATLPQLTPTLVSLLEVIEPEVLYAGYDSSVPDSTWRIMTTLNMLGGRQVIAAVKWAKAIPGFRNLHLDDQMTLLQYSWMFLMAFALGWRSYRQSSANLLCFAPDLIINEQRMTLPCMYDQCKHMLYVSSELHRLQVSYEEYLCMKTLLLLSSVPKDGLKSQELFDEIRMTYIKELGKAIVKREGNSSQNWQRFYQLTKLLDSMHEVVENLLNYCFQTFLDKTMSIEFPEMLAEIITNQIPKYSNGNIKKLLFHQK
Sequence of Oxysterols receptor LXR-alpha (Homo sapiens) (Q13133 whole entry, looked up): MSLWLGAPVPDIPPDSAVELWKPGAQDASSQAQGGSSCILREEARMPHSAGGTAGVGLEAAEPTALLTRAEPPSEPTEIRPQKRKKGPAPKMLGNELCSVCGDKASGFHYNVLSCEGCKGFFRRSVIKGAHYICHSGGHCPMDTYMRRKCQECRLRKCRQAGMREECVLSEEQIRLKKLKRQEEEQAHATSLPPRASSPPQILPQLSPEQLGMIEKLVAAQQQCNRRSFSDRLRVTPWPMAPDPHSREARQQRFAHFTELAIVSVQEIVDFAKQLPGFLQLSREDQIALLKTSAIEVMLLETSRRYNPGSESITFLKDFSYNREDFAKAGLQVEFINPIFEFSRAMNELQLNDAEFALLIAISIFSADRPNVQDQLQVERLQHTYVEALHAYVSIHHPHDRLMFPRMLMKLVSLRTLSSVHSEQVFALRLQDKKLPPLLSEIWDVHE
Sequence of Bile acid receptor (Homo sapiens) (Q96RI1 whole entry, looked up, the tested form may be a part): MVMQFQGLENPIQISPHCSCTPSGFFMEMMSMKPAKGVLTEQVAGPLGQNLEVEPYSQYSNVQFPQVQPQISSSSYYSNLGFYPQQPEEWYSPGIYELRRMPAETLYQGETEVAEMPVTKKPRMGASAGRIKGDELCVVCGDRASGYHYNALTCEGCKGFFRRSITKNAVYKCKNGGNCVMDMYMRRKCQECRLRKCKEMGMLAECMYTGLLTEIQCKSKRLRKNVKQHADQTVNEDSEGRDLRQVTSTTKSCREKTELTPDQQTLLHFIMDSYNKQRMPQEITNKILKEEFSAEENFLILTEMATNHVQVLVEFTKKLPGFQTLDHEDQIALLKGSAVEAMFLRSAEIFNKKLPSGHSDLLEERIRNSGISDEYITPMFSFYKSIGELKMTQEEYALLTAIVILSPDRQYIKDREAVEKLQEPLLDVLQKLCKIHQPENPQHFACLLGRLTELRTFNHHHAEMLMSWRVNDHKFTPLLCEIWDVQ
Sequence of Oxysterols receptor LXR-beta (Homo sapiens) (P55055 whole entry, looked up, the tested form may be a part): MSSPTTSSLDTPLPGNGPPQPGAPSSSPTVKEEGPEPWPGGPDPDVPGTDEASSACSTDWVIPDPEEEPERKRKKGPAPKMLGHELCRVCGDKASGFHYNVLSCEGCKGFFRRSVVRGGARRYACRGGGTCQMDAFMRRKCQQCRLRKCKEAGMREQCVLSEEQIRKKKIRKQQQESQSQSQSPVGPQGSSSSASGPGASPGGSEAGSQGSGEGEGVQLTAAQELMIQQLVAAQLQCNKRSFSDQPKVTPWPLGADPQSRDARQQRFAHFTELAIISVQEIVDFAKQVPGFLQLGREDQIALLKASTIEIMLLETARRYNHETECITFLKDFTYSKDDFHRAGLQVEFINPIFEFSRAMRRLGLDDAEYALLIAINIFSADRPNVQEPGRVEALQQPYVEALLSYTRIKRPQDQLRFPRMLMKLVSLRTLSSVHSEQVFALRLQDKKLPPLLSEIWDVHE
Sequence of Estrogen receptor (Homo sapiens) (P03372 whole entry, looked up, the tested form may be a part): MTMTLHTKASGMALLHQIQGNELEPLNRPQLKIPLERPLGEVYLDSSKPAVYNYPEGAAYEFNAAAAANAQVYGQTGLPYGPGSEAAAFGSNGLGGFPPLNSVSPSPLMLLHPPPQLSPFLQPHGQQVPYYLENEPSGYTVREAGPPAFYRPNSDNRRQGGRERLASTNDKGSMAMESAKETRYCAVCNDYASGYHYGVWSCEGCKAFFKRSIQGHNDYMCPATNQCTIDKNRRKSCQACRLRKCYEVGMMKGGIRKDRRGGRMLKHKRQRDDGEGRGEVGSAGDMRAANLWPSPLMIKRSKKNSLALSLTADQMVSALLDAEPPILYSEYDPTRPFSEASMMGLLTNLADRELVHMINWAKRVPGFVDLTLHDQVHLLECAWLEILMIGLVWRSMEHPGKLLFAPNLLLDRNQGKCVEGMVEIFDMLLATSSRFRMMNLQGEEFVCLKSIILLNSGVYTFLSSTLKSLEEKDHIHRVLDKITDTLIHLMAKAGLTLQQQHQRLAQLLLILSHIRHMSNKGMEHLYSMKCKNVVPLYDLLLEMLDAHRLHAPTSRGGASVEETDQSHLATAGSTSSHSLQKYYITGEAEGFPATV
Sequence of X-box-binding protein 1 (Homo sapiens) (P17861 whole entry, looked up): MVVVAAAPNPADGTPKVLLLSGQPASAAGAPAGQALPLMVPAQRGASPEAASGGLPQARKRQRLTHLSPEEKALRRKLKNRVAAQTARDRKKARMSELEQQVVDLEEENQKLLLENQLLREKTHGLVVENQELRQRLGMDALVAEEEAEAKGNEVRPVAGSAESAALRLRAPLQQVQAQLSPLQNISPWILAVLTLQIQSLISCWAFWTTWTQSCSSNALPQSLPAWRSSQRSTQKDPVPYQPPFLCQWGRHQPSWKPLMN
Sequence of Nuclear receptor subfamily 4 group A member 2 (Homo sapiens) (P43354 whole entry, looked up, the tested form may be a part): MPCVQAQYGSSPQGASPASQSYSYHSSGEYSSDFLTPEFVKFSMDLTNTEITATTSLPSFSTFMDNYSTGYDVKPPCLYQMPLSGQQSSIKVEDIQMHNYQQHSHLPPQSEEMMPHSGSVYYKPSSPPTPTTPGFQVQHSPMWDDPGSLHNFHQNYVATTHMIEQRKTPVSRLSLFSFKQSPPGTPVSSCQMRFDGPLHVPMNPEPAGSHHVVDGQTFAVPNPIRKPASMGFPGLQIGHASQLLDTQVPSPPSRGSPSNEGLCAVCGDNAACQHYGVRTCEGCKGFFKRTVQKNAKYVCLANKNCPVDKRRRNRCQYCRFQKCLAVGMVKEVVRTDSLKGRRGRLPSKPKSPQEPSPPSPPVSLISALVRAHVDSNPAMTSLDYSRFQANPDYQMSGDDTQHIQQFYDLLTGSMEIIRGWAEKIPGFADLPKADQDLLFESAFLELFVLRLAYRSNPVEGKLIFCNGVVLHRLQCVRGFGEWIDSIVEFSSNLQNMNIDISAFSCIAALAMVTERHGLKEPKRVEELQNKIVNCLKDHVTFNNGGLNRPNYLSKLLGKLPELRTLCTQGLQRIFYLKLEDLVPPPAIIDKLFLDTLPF
Sequence of Steroid hormone receptor ERR1 (Homo sapiens) (P11474 whole entry, looked up, the tested form may be a part): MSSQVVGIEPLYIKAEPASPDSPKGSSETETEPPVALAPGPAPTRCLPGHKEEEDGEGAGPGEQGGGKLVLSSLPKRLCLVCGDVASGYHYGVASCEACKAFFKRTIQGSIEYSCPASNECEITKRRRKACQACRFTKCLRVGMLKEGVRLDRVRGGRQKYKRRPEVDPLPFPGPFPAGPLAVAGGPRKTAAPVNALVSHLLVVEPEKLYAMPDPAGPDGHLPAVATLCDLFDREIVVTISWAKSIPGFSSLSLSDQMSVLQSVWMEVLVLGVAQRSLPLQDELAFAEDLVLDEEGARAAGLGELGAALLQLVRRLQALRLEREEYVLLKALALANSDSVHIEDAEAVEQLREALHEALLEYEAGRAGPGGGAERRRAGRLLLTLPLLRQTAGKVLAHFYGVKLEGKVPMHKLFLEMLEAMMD

C[Si]1(C)O[Si](C)(C)O[Si](C)(C)O[Si](C)(C)O1
inactive: [1] | [2] | [3] | [4] | [5] | [6] | [7] | [8] | [9] | [10]

Clc1cc(Cl)c(Cl)cc1Cl
inactive: [1] | [11] | [2] | [5] | [12] | [13] | [14] | [15] | [9] | [10]

CCc1c(C(=O)NN2CCCCC2)nn(-c2ccc(Cl)cc2Cl)c1-c1ccc(Br)cc1
inactive: [11] | [16] | [5] | [6] | [7] | [8] | [9] | [10]
active: [1] 3.53 µM | [3] 1.38 µM

CNCc1cc(F)ccc1Oc1ccc(Cl)c(Cl)c1
inactive: [1] | [11] | [3] | [5] | [6] | [14] | [15] | [10]

CCOc1ccc2c(c1)C(C)=CC(C)(C)N2
active: [1] 58.1 µM | [2] 151 µM | [3] 38.2 µM | [5] 155 µM | [17] 38.2 µM | [9] 124 µM | [10] 183 µM
inactive: [4] | [6] | [12] | [18] | [14] | [8]

Oc1ccc2ccccc2c1N=Nc1ccccc1
inactive: [1] | [11] | [4] | [5] | [17] | [18] | [14] | [15] | [9] | [10]

CCCCCCCCCCCCCO
active: [1] 34.3 µM | [19] 65.7 µM | [10] 34.3 µM
inactive: [2] | [3] | [4] | [16] | [5] | [6] | [13] | [18] | [14] | [15] | [8]

Cc1cccc(Nc2cc(Cl)nc(SCC(=O)O)n2)c1C
inactive: [1] | [11] | [3] | [19] | [5] | [20] | [13] | [15] | [10]

CCCCC(CC)COC(=O)CC(C(=O)OCC(CC)CCCC)S(=O)(=O)O (stereo not drawn)
inactive: [1] | [3] | [4] | [5] | [20] | [13] | [17] | [15] | [9] | [10]

O=c1[nH]cc(F)c(=O)[nH]1
inactive: [1] | [3] | [5] | [6] | [13] | [8] | [9] | [10]
active: [19] 26.1 µM

CC(CO)OC(C)CO (stereo not drawn) (tested in a mixture with another compound)
inactive: [1] | [3] | [5] | [7] | [15] | [8] | [10]

CC(=O)OC/C=C(\C)CCC=C(C)C
inactive: [1] | [2] | [19] | [5] | [6] | [13] | [8] | [10]
